According to ChEMBL document CHEMBL1857833, “Screening and optimization of specific chemical series against human African Trypanosomiasis (HAT)”:
Out of some 4,400 compounds screened, about 390 (8.9%) showed an effect of 50% or more. Only a selection was taken, and strong results are over-represented in it overall.

Tested on: Trypanosoma brucei
Test: DNDI: Inhibition of Human African Trypanosomiasis, SBRI 427, in vitro at 2 ug.mL-1
Assay type: functional

In order of rising “% inhibition” value:
1. CN(C)CCN(Cc1ccccc1)Cc1coc(-c2cccc(F)c2)n1  -25%
2. Fc1ccc(-c2nc(CN3CCN(c4cccc(Cl)c4)CC3)co2)cc1  -16%
3. CC1CCCN1/C(=N\O)c1ccnc(Oc2ccc(Cl)cc2)c1 (centres undefined)  -11%
4. CCOc1ccc(-c2nc(CNc3ccnn3CC)co2)cc1  -10%
5. COc1cc(-c2nc(CN3CCN(C)CC3)co2)cc(OC)c1OC  -2%
6. O/N=C(\NC1CCc2ccccc21)c1ccc(Oc2ccc(-n3ccnc3)cc2)nc1 (centres undefined)  -1%
7. CN1CCCC1CCN/C(=N\O)c1cccnc1Oc1cccc(C(F)(F)F)c1 (centres undefined)  3%
8. Cc1ccc(/C(=N/O)NC(C)C)c(Oc2ccc(F)c(F)c2)n1  4%
9. O/N=C(\NCC1CCCCC1)c1ccnc(Oc2ccc(F)c(Cl)c2)c1  5%
10. Cc1cn(Cc2coc(-c3cccc(F)c3)n2)c(C)n1  5%
11. CCC(CC)N/C(=N\O)c1ccc(C)nc1Oc1ccc(SC)c(C)c1  6%
12. CCC(CC)N/C(=N\O)c1ccc(C)nc1Oc1cccc(C(C)C)c1  6%
13. Cc1ccc(/C(=N/O)N2CC(C)CC(C)C2)c(Oc2ccc3oc4ccccc4c3c2)n1 (centres undefined)  11%
14. COc1cccc(-c2nc(CN3CCCCC3)co2)c1  12%
15. Cc1ccc(/C(=N/O)Nc2ccc(C(C)C)cc2)c(Oc2cc(Cl)ccc2Cl)n1  14%
16. Cc1cccc(-c2nc(CNC(C)c3cccc4ccccc34)co2)c1 (centres undefined)  14%
17. Cc1ccc(/C(=N/O)n2ccnc2)c(OCc2ccccn2)n1  16%
18. Clc1ccccc1-c1nc(CN(CCc2ccccc2)Cc2ccccc2)co1  17%
19. O/N=C(/c1ccnc(Oc2ccc(Cl)cc2)c1)N1CCCCCC1  18%
20. O/N=C(\NCc1ccncc1)c1ccnc(Oc2ccc(Cl)cc2)c1  20%
21. COCC(C)N/C(=N\O)c1ccc(C)nc1Oc1cccc(F)c1 (centres undefined)  20%
22. O/N=C(/c1ccnc(Oc2ccc(Cl)cc2)c1)N1CCCCC1  23%
23. CCOc1ccc(Oc2cc(/C(=N/O)NCC3CCCCC3)ccn2)cc1  33%
24. CCC(CC)N/C(=N\O)c1ccc(C)nc1Oc1cccc(F)c1  88%
25. O/N=C(\NC1CCCC1)c1ccnc(Oc2ccc(Cl)cc2)c1  93%
26. O/N=C(\NCC1CCCCC1)c1ccnc(Oc2ccc(Cl)cc2)c1  98%
27. O/N=C(\NC1CCCCC1)c1ccnc(Oc2ccc(Cl)cc2)c1  99%
28. CCC(CC)N/C(=N\O)c1ccc(C)nc1Oc1ccc(F)c(Cl)c1  100%
29. CCC(CC)N/C(=N\O)c1ccc(C)nc1Oc1cc(Cl)ccc1Cl  100%
